BAZ2B inh: inhibitors of human BAZ2B bromodomain. 4.4% of 360,000 active. AID 504333. AlphaScreen BAZ2B-H3K14Ac peptide displacement. Potency, µM (top dose mostly 114 µM), usual class: inhibitors. Q9UIF8; note: nearly all actives have a fitted effect of over 60% in size
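Complex of BAZ2B and biotin-H3K14Ac (50 nM apiece) forms over 30 min at RT, then faces library compounds up to 110 uM for another 30 min; AlphaScreen beads added, 20 min dark incubation, luminescence read.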
HP1b chromo inh: HP1-beta chromodomain-methylated histone interaction inhibition; P83916; Potency, µM (series often up to 114 µM), actives largely listed as inhibitors; AlphaScreen HP1-beta / biotin-H3K9me3 peptide binding; AID 540317; 0.56% of 390,000 active; note: nearly all actives have a fitted effect of over 70% in size
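Compound inhibition of the preformed complex between 50 nM HP1-beta and 50 nM biotinylated H3K9me3 peptide was read by AlphaScreen. Buffer was PBS pH 7.4 with 0.01% Tween-20. Incubations ran 30 min at room temperature, with 10 ug/mL donor/acceptor beads.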
JMJD2A Tudor: JMJD2A Tudor domain (human) inhibition | 4.4% of 390,000 active | Potency, µM (titrated, usually from 114 µM), actives largely listed as inhibitors | AlphaScreen JMJD2A-Tudor / H3K4me3 peptide binding | O75164; note: nearly all actives have a fitted effect of over 50% in size
ALOX12 inh: ALOX12 (human) lipoxygenase inhibition; Potency, µM (doses to about 108 µM), usual class: inhibitors; purified 12hLO, xylenol orange hydroperoxide absorbance; 1.1% of 580,000 active; AID 1671190; P18054
Target sequence (P18054 whole entry, looked up): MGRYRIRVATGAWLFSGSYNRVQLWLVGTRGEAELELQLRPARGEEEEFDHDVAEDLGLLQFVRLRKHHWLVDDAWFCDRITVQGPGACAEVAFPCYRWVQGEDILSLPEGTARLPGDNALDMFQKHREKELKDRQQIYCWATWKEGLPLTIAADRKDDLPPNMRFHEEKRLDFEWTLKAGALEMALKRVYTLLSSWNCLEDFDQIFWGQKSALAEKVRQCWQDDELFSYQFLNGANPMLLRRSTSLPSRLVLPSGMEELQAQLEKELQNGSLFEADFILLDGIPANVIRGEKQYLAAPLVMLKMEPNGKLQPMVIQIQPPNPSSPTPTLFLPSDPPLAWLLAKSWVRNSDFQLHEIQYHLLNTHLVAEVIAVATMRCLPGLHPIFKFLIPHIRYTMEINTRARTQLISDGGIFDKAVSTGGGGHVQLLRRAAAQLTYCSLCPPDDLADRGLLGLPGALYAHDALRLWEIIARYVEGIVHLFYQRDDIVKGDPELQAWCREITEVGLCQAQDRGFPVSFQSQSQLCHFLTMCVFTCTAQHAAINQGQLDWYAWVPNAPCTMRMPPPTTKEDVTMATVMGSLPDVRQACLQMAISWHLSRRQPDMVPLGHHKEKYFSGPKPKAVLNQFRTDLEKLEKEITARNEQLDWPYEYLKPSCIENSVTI
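Hydroperoxide product was detected by ferrous iron/xylenol orange as the 573 to 405 nm absorbance ratio. Arachidonic acid at 40 uM (final) was turned over for 30 min at room temperature by 150 nM human 12hLO, pH 7.0 Hepes buffer, after 15 min compound preincubation.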
PLK1 PBD block: PLK1 (human) polo-box domain binding inhibition | 2.8% of 360,000 active | P53350 | Potency, µM, hits mostly inhibitors | Plk1 PBD binding of FITC phosphopeptide, fluorescence polarization; note: series mostly up to about 57 µM; nearly all actives have a fitted effect of over 65% in size
G9a block: inhibitors of human histone lysine methyltransferase G9a; Q96KQ7; G9a H3K9 monomethylation, AlphaScreen, 2 h; Potency, µM (top dose mostly 102 µM), most hits filed as inhibitors; 8.8% of 350,000 active; AID 504332; note: nearly all actives have a fitted effect of over 75% in size
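Using a bead-based AlphaScreen, monomethylated H3K9 product from 2 h room-temperature reactions (G9a 20 nM, peptide 500 nM, SAM 20 uM) was detected with 0.5 ug/mL rabbit anti-H3K9me1 antibody.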
Hits are given with their value; i = inactive; ? = inconclusive; nt = no result given; ! = not confirmed by another sample; [ ] = remark or other dose. An excerpt weighted towards active compounds, which were near 9% of everything screened. Calls come from the whole dose curve; as a rule, active = well fitted curve in the direction sought with a large enough effect; inconclusive = small, poorly fitted or top-dose-only effect, or another doubt; inactive = no such curve, though single readings can be large; an effect the other way counts as inactive or inconclusive.

SMILES	BAZ2B inh	HP1b chromo inh	JMJD2A Tudor	ALOX12 inh	PLK1 PBD block	G9a block
CCOC(=O)CCCNC(=O)COC(=O)c1ccc(O)cc1	i	i	i	i	i	i
c1ccc(-c2nnc(N3CCN(c4ccccc4)CC3)nc2-c2ccccc2)cc1	?	i	?	i	i	12.6µM
COc1ccc(CCNC(=O)CNCC2CCCO2)cc1OC (stereo not given)	?	?	3.5µM	?	i	8.9µM
COc1ccc(S(=O)(=O)N[C@H](C)c2onc(C)c2C(=O)O)cc1	nt	nt	nt	i	nt	nt
CSc1ccc(/C=N/Nc2cccc(C(=O)O)c2)cc1	8.9µM	10µM	4µM	nt	12µM	4µM
Nc1ccc(N2CCN(c3ccc(F)cc3)CC2)cc1	35µM	?	?	?	i	nt
CCCNc1nc(-c2ccc(S(=O)(=O)N3CCCCCC3)cc2)cs1	nt	nt	nt	32µM	nt	nt
COc1ccc(-c2[nH]c(-c3cc(OC)c4c(c3)OCO4)nc2-c2ccccc2)cc1	?	?	?	i	i	39.8µM
CC(C(=O)NCc1cccs1)n1cccc1 (stereo not given)	i	i	i	i	i	i
Cc1ccc(O)c(NC(=O)c2ccc(Br)c(S(=O)(=O)N3CCCCC3)c2)c1	18µM	i	?	i	nt	?
Fc1c(F)c(F)c(/C=N/NC(=S)Nc2cccnc2)c(F)c1F	i	i	i	i	i	i[12.7 µM]
COc1cccc(CNC(=O)CN2C(=O)CSc3ccc(S(=O)(=O)N4CCOCC4)cc32)c1	i	i	i	i	i	i
NC(=O)Cn1cnc2c(nnn2-c2ccc(F)cc2)c1=O	i	i	?	i	27µM	i
COc1cccc(C2CC(c3ccccc3Cl)n3nc(N)nc3N2)c1 (stereo not given)	i	i	i	i	i	i
O=c1[nH]c(C2CCCN(Cc3cccc(-c4ccsc4)c3)C2)nc2ccc(F)cc12 (stereo not given)	nt	nt	nt	25µM!	nt	nt
Cc1cc(/C=N/n2cnnc2)c(O)c([N+](=O)[O-])c1	?	i	i	i	i	i
Cc1ccc2[nH]c(=O)c(C(c3nnnn3C(C)(C)C)N(Cc3ccco3)CC3CCCO3)cc2c1 (stereo not given)	i	i	i	i	i	i
CC1CCN(CCCCOc2ccc([N+](=O)[O-])cc2)CC1	i	i	79.4µM	?	i	11.2µM
c1ccc(OCCN2CCC(c3nc4ccccc4s3)CC2)cc1	nt	nt	nt	5µM	nt	nt
Cc1cc(C(=O)O)ccc1N/C=C1\CCCC(C)C1=O (stereo not given)	i	i	i	i	i	?
CCOc1ccc(S(=O)(=O)N2CCCCC2)c2ccccc12	i	i	?	i	3.36µM	i
Cc1sc2ncnc(Sc3ccccc3C(=O)Nc3ccc(C#N)cc3)c2c1C	i	i	i	i	i	?
CC(C(=O)O)C(=O)O	i	i	79µM	i	i	10µM
CCOc1ccc(OCC)c(S(=O)(=O)NCc2ccccn2)c1	i	i	89.1µM	i	i	i
CCCC(=O)Nc1sc2c(c1C#N)CCCC2	i	i	i	i	i	i
Cc1cc(/C=C2/C(=O)N(C)C(=S)N2C)ccc1N1CCCC1	14µM	35µM	14µM	i	i	8.9µM
Oc1ccc2oc3c(c2c1C=NCc1ccncc1)CCCC3	i	i	i	?	?	71µM
CC1CCC(C(C)C)C(OC(=O)COC(=O)c2ccc3c(c2)OCO3)C1 (stereo not given)	nt	nt	nt	i	nt	nt
COC(=O)[C@]1(C)N[C@H](CN(C)C(=O)c2ccccc2)[C@@H]2C(=O)N(Cc3ccccc3)C(=O)[C@@H]21	nt	i	i	?	i	nt

Bioassay records as filed in PubChem BioAssay.
